Article PMC4336329 (PLoS ONE, 2015)
In all, about 310,000 compounds went through this assay and about 14,000 (4.5%) showed an effect of 50% or more. The effect is printed as a negative number. This excerpt belongs to a sample that is enriched for strong results.

Biological target: human ether-à-go-go-related gene (hERG) potassium channel (human, UniProt Q12809)
Experiment: primary screen, population patch clamp on CHO cells stably expressing hERG; higher = less effect of the substance
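Note: peak tail current of the secondary pulse compared with the same well before compound.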

Chain of human ether-à-go-go-related gene (hERG) potassium channel (Q12809 whole entry, looked up): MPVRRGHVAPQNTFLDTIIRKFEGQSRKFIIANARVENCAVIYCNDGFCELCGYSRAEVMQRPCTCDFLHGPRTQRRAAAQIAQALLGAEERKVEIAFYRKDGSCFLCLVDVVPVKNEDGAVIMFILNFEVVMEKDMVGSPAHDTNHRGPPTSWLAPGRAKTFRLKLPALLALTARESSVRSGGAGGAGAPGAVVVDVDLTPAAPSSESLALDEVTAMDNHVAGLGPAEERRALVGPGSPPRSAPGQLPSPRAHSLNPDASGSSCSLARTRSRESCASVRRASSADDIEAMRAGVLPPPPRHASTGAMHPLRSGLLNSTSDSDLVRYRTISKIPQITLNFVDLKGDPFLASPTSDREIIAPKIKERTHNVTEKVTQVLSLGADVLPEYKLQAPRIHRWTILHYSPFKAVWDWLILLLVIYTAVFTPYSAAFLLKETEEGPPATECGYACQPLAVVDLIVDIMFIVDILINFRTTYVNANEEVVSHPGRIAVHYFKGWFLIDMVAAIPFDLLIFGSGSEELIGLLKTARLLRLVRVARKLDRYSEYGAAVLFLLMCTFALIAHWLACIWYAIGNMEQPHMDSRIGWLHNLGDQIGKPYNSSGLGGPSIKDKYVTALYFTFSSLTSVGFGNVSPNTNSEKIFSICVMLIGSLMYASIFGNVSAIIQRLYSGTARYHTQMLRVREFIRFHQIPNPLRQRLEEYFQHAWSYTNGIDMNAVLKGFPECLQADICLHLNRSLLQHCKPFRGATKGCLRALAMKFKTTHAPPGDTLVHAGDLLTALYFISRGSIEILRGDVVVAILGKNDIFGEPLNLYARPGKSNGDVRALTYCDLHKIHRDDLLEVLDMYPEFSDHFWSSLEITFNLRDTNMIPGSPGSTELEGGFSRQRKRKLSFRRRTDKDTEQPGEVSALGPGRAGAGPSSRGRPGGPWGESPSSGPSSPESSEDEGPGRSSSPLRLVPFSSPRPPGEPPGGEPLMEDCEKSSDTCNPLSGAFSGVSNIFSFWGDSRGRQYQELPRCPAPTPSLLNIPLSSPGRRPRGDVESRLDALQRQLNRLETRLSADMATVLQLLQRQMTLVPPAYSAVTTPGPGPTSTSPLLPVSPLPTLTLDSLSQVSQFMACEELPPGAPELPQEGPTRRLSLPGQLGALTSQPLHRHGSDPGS

Structure (SMILES)	hERG current change (%, negative = inhibition) at 10uM [%]
COC(=O)C1=C(C(=O)c2ccccc2)C(c2cccs2)n2nnnc2N1 (centres unmarked)	19.8
CCCN1C2=NCCN2c2cc(C)c(C)cc21.Cl	-30.7
Cc1ccc(C(=O)Nc2ccc(SC(F)F)cc2)s1	24.4
O=C(CCCN1CCC(C(=O)c2ccc(F)cc2)CC1)c1ccc(F)cc1	-78.5
CCN1CCN(Cc2ccc(NC(=O)c3cc(NC(=O)c4cncc(-c5cccs5)c4)cc(OC)c3)cc2C(F)(F)F)CC1.O=C(O)C(F)(F)F	9.85
Clc1cccc(Oc2cnc3ccccc3n2)c1	-25.8
COc1ccc(N(CC(=O)N2CCN(Cc3ccc4c(c3)OCO4)CC2)S(C)(=O)=O)cc1OC	9.47
CCCCN1C(Nc2ccccc2)=NC[C@@H]1Cc1ccccc1	-66.1
O=C(Nc1ccc(Cl)cn1)c1cccc(S(=O)(=O)N2CCOCC2)c1	-65.4
C=C1[C@@H](OC(C)=O)[C@]23C[C@@H]1[C@@H](OC(C)=O)CC2[C@]12C4C[C@H]3[C@H]1N(CC)C[C@]4(C)CC[C@@H]2O (some centres unmarked)	-40.6
Cc1cccc(OCc2n[nH]c(=S)n2-c2ccccc2)c1	10.1
Cc1ccc(C)c(N2CCN(C(=O)c3ccc4nc(-c5ccco5)c(-c5ccco5)nc4c3)CC2)c1	21.1
CSc1nnc2ccc(-c3cccs3)nn12	-8.27
O=P1(Nc2cccnc2)COc2ccccc2OC1	30.6
COc1ccc(/C=N/NC(=O)c2ccc(Br)cc2)cc1CN1CCOCC1	-64.8
Cc1ccc(NC(=O)CCNC(=O)c2ccc([N+](=O)[O-])cc2)cc1S(=O)(=O)N(C)C	-66.9
COc1cccc(O)c1CN1CCC(C(=O)Nc2ccc(-c3cccc(C)c3)cc2)CC1	-11.2
Cc1ccc(N(C(=O)c2csnn2)C(C(=O)NC2CCCCC2)c2cccnc2)c(C)c1 (centres unmarked)	-5.38
Cc1ccc(S(=O)(=O)CC(=O)Nc2cccc(C)n2)cc1	6.48
O=C(CCl)Nc1cc(S(=O)(=O)N2CCCCCC2)ccc1Cl	-22.9
COc1ccc(-c2cc(C(=O)NCc3ccco3)c3ccccc3n2)cc1	-5.84
COC(=O)c1sccc1NC(=S)N1C(C)CCCC1C (centres unmarked)	-7.4
CCN1CCN(S(=O)(=O)c2ccc(F)c(C(=O)Nc3c(F)cc(F)cc3Br)c2)CC1	-17.1

Structure (SMILES)	hERG current change (%, negative = inhibition) at 10uM [%]
Cc1c(NS(=O)(=O)c2ccc(Cl)c(C(=O)OC(C)C(=O)NCc3ccco3)c2)c(=O)n(-c2ccccc2)n1C (centres unmarked)	-77.5
Oc1ccccc1-[n+]1c(-c2ccccc2)cc(-c2ccccc2)cc1-c1ccccc1.[O-][Cl+3]([O-])([O-])[O-]	-71.2
COc1ccc(N2CCN(c3nc4cc(C)ccc4cc3C=O)CC2)cc1	16.6
Cc1ccc(OCC(=O)Nc2nnc(S(=O)(=O)N3CCC(C)CC3)s2)cc1	19.2
CCOc1cccc(C(=O)Nc2ccc3oc(-c4cccnc4)nc3c2)c1	-9.4
O=C1C=C(N2CCN(C(=O)c3ccccc3)CC2)C2(CCCCC2)O1	-10.3
CC(=O)Nc1ccc(OC(=O)Oc2ccc(NC(C)=O)cc2)cc1	0.315
COCC(=O)N1CCC(Oc2ccc(C(=O)N3CCCCCC3)cc2)CC1	12.1
COc1cc(OC)nc(Oc2ccccc2C(=O)Oc2ccc(C)cc2)n1	-25.1
CCCN1CCC(=O)N(CCO)CC1	-3.79
COc1ccc(N2C(=S)NC(C)(C)CC2(C)c2ccc(OC(C)=O)cc2OC(C)=O)cc1 (centres unmarked)	6.26
COc1ccc(NC2CCN(C3CC(=O)N(c4ccc(F)c(Cl)c4)C3=O)CC2)cc1 (centres unmarked)	-54.8
Cc1ccc(CNC(=O)CCn2cc(-c3ccc(F)cc3)nc2-c2ccncc2)cc1	-50.1
Cc1cc(Nc2n[nH]c(N)c2C#N)ccc1F	-70.2
NS(=O)(=O)c1ccc(CCNc2nc(CN3CCOCC3)nc3sc4c(c23)CCC4)cc1	-31.2
O=C(Nc1ccc(Cl)c(S(=O)(=O)N2CCOCC2)c1)[C@@H]1CCCN1C(=O)c1cccs1	-57.6
COc1ccccc1OCCCCN1CCN(C(c2ccccc2)c2ccccc2)CC1.O=C(O)C(=O)O	-73
COc1ccc(C(O)P(=O)(OC2CCCCC2)c2ccc(N(C)C)cc2)cc1OC (centres unmarked)	-7.44
O=C1CC2(CCN(S(=O)(=O)c3ccccc3)CC2)Oc2ccccc21	-84.6
CCCn1nnnc1NCc1ccc(OC)cc1	15.3
CC12CC[C@H]3[C@@H](CCC4(O)C[C@H](O)CCC34/C=N/NC(=O)c3ccccc3Cl)C1(O)CCC2C1=CC(=O)OC1 (some centres unmarked)	9.69
CN(CC(=O)Nc1cccnc1)S(=O)(=O)c1ccc(Br)cc1	-21.3
CC(C)COc1ccc(C(=O)OCCN2CCOCC2)c(O)c1.Cl	-25.2

Structure (SMILES)	hERG current change (%, negative = inhibition) at 10uM [%]
CC(=O)Nc1ccc(CN2CCC(Oc3ccc(C(=O)N4CCCC4)cc3)CC2)cc1	-21.3
COc1cc2c(cc1NC(=O)C(C)OC(=O)C1CC(=O)N(Cc3ccco3)C1)oc1ccccc12 (centres unmarked)	-1.77
Cc1ccc(C(=O)N/C(=C/C=C\c2ccccc2)C(=O)NCc2ccco2)cc1	-27.7
O=C(Nc1ccccc1Oc1cccnc1)C1CCCN(Cc2ccc(F)cc2)C1 (centres unmarked)	-36.2
Cc1cc2oc(=O)cc(CN3CCCCC3C)c2cc1C(C)C (centres unmarked)	-22
Cc1cc(S(=O)(=O)N2CCCC(N(C)CCc3ccccn3)C2)c(C)cc1Cl (centres unmarked)	-71.6
Cc1ccc(CCNC(=O)C2CCCN(c3ncnc4c3nc3n4CCCCC3)C2)cc1 (centres unmarked)	-28.7
O=[N+]([O-])c1ccc(OCCOCCOc2ccc([N+](=O)[O-])cc2)cc1	-16.6
CCCn1ncc(CN2CCC(N3CCC(C(=O)N4CCOCC4)CC3)CC2)c1C	14.4
OCCN(CCCn1c(-c2ccncc2)nc2ccccc21)c1nc(CN2CCCCC2)cs1	23.4
S=C(NC1CC1)SCc1ccco1	-11.5
O=C(NCCCn1ccnc1)c1ccc(Cl)c(Cl)c1	-17.3
CCOC(=O)c1ccc(NC(=O)CC2C(=O)N(c3ccc(F)cc3)C(=O)N2CCC(C)C)cc1 (centres unmarked)	-8.43
CCCN1CCN(CCCNC(=O)C2CCN(c3nnc(-n4cccc4)s3)CC2)CC1	-14.4
COc1ccccc1-n1cnnc1SC(C)C(=O)Nc1cccc([N+](=O)[O-])c1 (centres unmarked)	-8.19
O=S(=O)(c1ccc(F)cc1)N1CCN(c2nc(-c3ccc(F)cc3)cs2)CC1	-8.44
COc1ccc(Nc2nc(N3CCOCC3)nc(N3CCOCC3)n2)cc1	11.7
Cc1cccc(-c2ncc(CN3CCC(CO)(CCCc4ccccc4)CC3)cn2)c1	-54.1
COc1ccc(C)cc1NS(=O)(=O)c1ccc2c(c1)CCN2C(C)=O	-17.2
O=C(NC1CCCN(Cc2ccc(Cl)cc2)C1)c1ccoc1 (centres unmarked)	-50.1
COc1ccc(-n2nc(C(=O)NCC(=O)Nc3ccccn3)c3ccccc3c2=O)cc1	10.6
Cc1ccc(OCCCCN2CCc3ccccc3C2)cc1.Cl	-34.9
O=C(NC(=S)NCCc1ccccn1)c1ccco1	17.4

Structure (SMILES)	hERG current change (%, negative = inhibition) at 10uM [%]
CCN(CC)CCCNC(=S)N(Cc1cccnc1)Cc1cc2cccc(C)c2[nH]c1=O	-1.68
C=CCn1c(SCC(=O)Nc2c(C)n(C)n(-c3ccccc3)c2=O)nc2sc(C)c(C)c2c1=O	-31.4
CC(C)C(CC(=O)N1CCCCC1)C1CCOC(C)(C)C1 (centres unmarked)	-2.24
Cc1ccc(S(=O)(=O)N2CCC(N3CCCCCC3)CC2)cc1	-23.2
Cc1cccc2nc(Cn3c(=O)n(CCCC(=O)NCc4ccco4)c(=O)c4ccccc43)cc(=O)n12	-23
COc1ccc(S(=O)(=O)N2CCN(CC(=O)c3ccc(O)c(O)c3)CC2)cc1	-45
O=C(NCc1cccnc1)c1cccnc1-c1nc2ccccc2s1	-14
O=C(Cn1cccc1C(=O)c1ccccc1)NCc1ccc(Cl)cc1	18.7
O=C(Nc1cccc([N+](=O)[O-])c1)Nc1ccc2c(c1)OCCO2	-1.17
CN(C)C(=O)CSc1nnc(NC(=O)CCc2ccccc2)s1	-5.24
CNc1ccc(Oc2c(F)c(F)nc(F)c2F)cc1	-0.34
O=C1C=C(c2ccc3[nH]ccc3c2)CCC1	16.3
CS(=O)(=O)Nc1nc2n(n1)C(c1ccc(F)cc1)CC(c1ccccc1)N2 (centres unmarked)	-4.13
O=C(CN1CCN(C(=O)c2ccccc2)CC1)Nc1ccccc1	-20.1
CCN(CC)CC(=O)N1c2ccccc2Sc2ccccc21	1.42
O=C(CC1NCCc2ccccc21)Nc1ccc(Oc2ccccc2)cc1 (centres unmarked)	-15
Fc1ccc(SCCc2ccncc2)cc1	-29.9
COc1ccc(S(=O)(=O)NNC(=O)c2sccc2-n2cccc2)cc1	2
Cc1cccc(NC(=S)N(CCN2CCOCC2)Cc2cc3cc4c(cc3[nH]c2=O)OCCO4)c1	-3.3
CC(=O)c1ccc(-c2ccccc2OC(F)(F)F)o1	-10.7
